The list is not random: actives were taken first. Their share in the collection is about 1.2%.
Vc quorum ag: inducers of Vibrio cholerae quorum light production without autoinducers; V. cholerae BH1578 lux reporter, luminescence, 6 h; activation, % at 18.7 µM; actives 0.16% (n = 350,000); AID 588436; in the data active means activation mostly above about 9.7%, no sharp cut-off; inconclusive means no clear call, values can overlap the other calls; inactive means mostly below about 3.7%
VHR inh abs: inhibitors of human VHR1 phosphatase (DUSP3); recombinant VHR phosphatase, pNPP absorbance; AID 1654; actives 0.52% (n = 290,000); inhibition, % at 13.3 µM; P51452; in the data active means inhibition above about 50%
Target sequence (P51452 whole entry, looked up): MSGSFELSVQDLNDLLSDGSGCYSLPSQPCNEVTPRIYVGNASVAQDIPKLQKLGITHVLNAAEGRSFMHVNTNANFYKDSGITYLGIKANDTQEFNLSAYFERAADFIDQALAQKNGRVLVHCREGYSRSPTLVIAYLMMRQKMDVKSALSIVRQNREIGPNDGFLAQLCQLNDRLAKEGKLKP
PfHsp40 rescue: rescue of PfHsp40-mediated yeast toxicity; actives 0.68% (n = 340,000); S. cerevisiae expressing PfHsp40, growth rescue, ATP luminescence; growth rescue, % at 12.5 µM; in the data active means growth rescue above about 28%, passing the limit was not always enough; inconclusive means no clear call, values can overlap the other calls;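 further: yeast W303a lacking pdr1 and pdr3 grown in galactose medium; growth measured after three days at 30 °C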
TcdB GH inh: TcdB glycohydrolase inhibition; actives 0.24% (n = 350,000); TcdB glycohydrolase enzymatic assay, plate reader; P18177; inhibition, % at 9.99 µM; in the data active means inhibition above about 10%
Mtb BioA inh: BioA (M. tuberculosis) enzyme inhibition | AID 602481 | actives 0.096% (n = 360,000) | purified M. tuberculosis BioA enzyme, plate reader | inhibition, % at 9.99 µM; in the data active means inhibition above about 40%; inconclusive means no clear call, values can overlap the other calls
Y pestis TopoI: inhibitors of Yersinia pestis topoisomerase I; Y. pestis Topo-I cleavage product accumulation, plate reader; actives 0.064% (n = 360,000); activity, % at 10 µM; in the data active means activity above about 50%, passing the limit was not always enough; inconclusive means no clear call, values can overlap the other calls
Hits are given with their value; . = inactive; ? = inconclusive; / = no result shown.

SMILES	Vc quorum ag	VHR inh abs	PfHsp40 rescue	TcdB GH inh	Mtb BioA inh	Y pestis TopoI
COc1cc(OC)cc(C2=NC3(CCC(C)CC3)NC2=S)c1 (stereo not drawn)	.	.	.	.	.	.
COc1ccc(C)cc1S(=O)(=O)NC1CCCCCC1	.	.	.	.	.	.
O=c1c2cc(F)ccc2sn1-c1ccc(F)cc1	.	/	76	/	.	.
COc1ccc(CNS(=O)(=O)CCNCCc2ccccc2)cc1	.	/	.	.	.	.
COc1ccc(OC)c(CNc2ccc3c(c2)CCC3)c1	.	.	.	.	.	.
Nc1ncnc2[nH]c(=S)[nH]c12	.	/	.	15	.	.
COC(=O)c1ccc(C23CC4(C2)[C@H](CN(Cc2ccc(C(F)(F)F)cc2)[C@@H]4c2ccccc2)C3c2ccc(Cl)nc2)cc1 (stereo partly drawn)	/	.	/	12	/	/
CCCCC(=O)NNC(=S)NC(=O)c1ccc(C)cc1	.	.	95	.	/	.
COc1cccc(CSc2nc3ccccc3[nH]2)c1	.	.	.	.	/	.
COc1ccc(C(=O)c2c(C(F)(F)F)oc3c2C(=O)c2ccccc2C3=O)cc1OC	.	.	60	/	.	.
Cc1cc2ccccn2c1C(=S)NC(=O)c1ccccc1	.	.	.	.	.	.
CCn1ccnc1CN(C)Cc1cn(-c2ccc(C)cc2)nc1-c1cccc(C)c1	.	.	.	.	/	.
CCCNC(=O)C[C@@H]1CC[C@@H]2[C@@H](COc3ccc(NC(=O)c4ccc5c(c4)OCO5)cc3C(=O)N2C)O1	/	/	/	.	.	/
Cc1ccnc(NC(c2ccccc2)c2ccc3cccnc3c2O)c1 (stereo not drawn)	.	/	153.7	.	.	.
O=[N+]([O-])c1ccc2[nH]nc(-c3ccccc3)c2c1	.	.	40.9	/	/	.
Oc1ccccc1-c1csc(-c2ccccc2)n1	.	.	.	.	.	.
COc1ccc(C2=NN(C(=O)CSC3=NN4CCCC(=O)N=C4S3)C(c3cccc(OC)c3OC)C2)cc1 (stereo not drawn)	.	.	.	.	.	.
O=C1Nc2ccc(Br)cc2C12OCCO2	.	/	.	.	/	.
COc1cc(OC)cc(C(=O)/C=C2\Sc3ccccc3N2C)c1	.	.	.	.	.	.
COCc1cc(=O)[nH]c2cc(NC(=O)C(C)(C)CCl)c(C)cc12	.	.	.	/	.	.
CCN(C(=O)COC(=O)c1c2c(nc3ccccc13)CCC2)c1c(N)n(Cc2ccccc2)c(=O)[nH]c1=O	.	/	.	.	.	.
O=[N+]([O-])c1cccc(/C=N/Nc2ccccn2)c1	.	.	.	.	/	.
COc1ccc(CCNC(=O)c2cc(-c3ccncc3)nc3c(Cl)cccc23)cc1OC	.	53	.	.	/	.
Cc1ccc(SCC(=O)NCCC2=CCCCC2)cc1	.	.	.	/	.	51.3
CCNC(=O)C[C@H]1CC[C@@H]2[C@@H](COc3ccc(NC(C)=O)cc3C(=O)N2C)O1	/	/	/	25	.	/
SMILES	Vc quorum ag	VHR inh abs	PfHsp40 rescue	TcdB GH inh	Mtb BioA inh	Y pestis TopoI
COc1cccc(OCC(=O)Nc2ccncc2)c1	.	.	.	.	.	.
CCc1ccc(NC(=O)CN(c2ccc(OC)cc2)S(=O)(=O)c2c(C)nn(C)c2C)cc1	.	.	.	.	.	.
O=C1C=CC(=O)C2C1C1(Cl)C(Cl)=C(Cl)C2(Cl)C1(Cl)Cl (stereo not drawn)	.	/	53.6	.	.	.
CCOC(=O)C(Cc1ccc(O)cc1)NC(=O)CCc1c[nH]c2ccccc12 (stereo not drawn)	.	.	.	.	.	.
O=c1oc2c(O)c(O)cc3c(=O)oc4c(O)c(O)cc1c4c23	.	/	152	/	.	.
Cc1nn(C)c(C)c1CCC(=O)N1CCCC(C(=O)c2cccc(OC(C)C)c2)C1 (stereo not drawn)	.	51.3	.	.	.	.
COc1cccc(C(=O)C2CCCN(Cc3ccc4nsnc4c3)C2)c1 (stereo not drawn)	.	.	.	.	.	.
O=C(COC(=O)CCC1CCCC1)Nc1ccccc1Sc1ccccc1	.	.	.	.	/	64.2
COC(=O)c1ccc(CN2CCCC(C(=O)Nc3cccc(-n4cccn4)c3)C2)cc1 (stereo not drawn)	.	52.5	.	.	.	.
COc1ccc2c3c([nH]c2c1)[C@H](CO)N(C(=O)c1ccccn1)CC31CN(C(=O)C2CCC2)C1	/	/	/	.	/	/
CCCc1cc(C(N)=O)c(NC(=O)c2cc(C)on2)s1	.	.	178	.	.	.
NCC[C@H]1CC[C@H](NC(=O)Cc2ccncc2)[C@@H](CO)O1	/	/	/	.	.	/
COc1cccc(C(=O)C2CCCN(Cc3ccc(F)cc3)C2)c1 (stereo not drawn)	.	.	.	12.7	.	.
COc1ccc(/C=N/Nc2ccc([N+](=O)[O-])cc2)cc1O	.	/	42	.	.	.
COCC(C)n1c(SCC(=O)N2CC(=O)Nc3ccccc32)nc2ccccc2c1=O (stereo not drawn)	.	/	.	.	.	.
O/N=C/c1cc(Br)ccc1OCc1ccccc1F	.	/	721	/	.	.
O=S(=O)(c1ccc(Cl)cc1)N1CCN(Cc2ccc(O)c3ncccc23)CC1	.	.	102	.	/	.
CC(C)CCOc1cccc(OCC(=O)Nc2ccncc2)c1	.	.	105.0	.	.	.
COc1ccc(CNC(=O)c2cc(-c3ccncc3)nc3c(C)cc(C)cc23)cc1OC	.	57	.	.	/	.
Nc1cc(C(=O)OCC(=O)N2CCOCC2)ccc1Cl	.	.	.	.	.	.
CCCCCCCN1N=C(C)C(C(=O)c2ccccc2)C1=O (stereo not drawn)	.	.	381	/	.	.
Cc1ccccc1NC(=O)CSc1ccc(-c2ccccn2)nn1	.	.	380.9	.	.	.
COc1ccc(C)cc1NC(=O)c1ccc(NC(=O)CC2SC(N3CCCC3)=NC2=O)cc1 (stereo not drawn)	7.6	.	.	/	.	.
O=C(NCCN1CCOCC1)C1CC(=O)N(c2ccc(Cl)cc2)C1 (stereo not drawn)	.	50.0	.	.	.	.
O=[N+]([O-])c1ccc(/C=N/Nc2ccccn2)cc1	.	58	.	.	.	.
Cc1ccc2[nH]c(=O)c(C3C(C#N)=C(N)Oc4c3ccc3cccnc43)cc2c1 (stereo not drawn)	.	.	84.4	/	.	.
O=C(O)c1ccc(N/N=C/c2ccc(F)c(F)c2)cc1	.	.	147	.	/	.
CC1(C)Cc2c(sc3ncn4c(=S)[nH]nc4c23)CO1	.	.	.	22	/	.
C[C@@H](CSc1ccc(Br)cc1)CN1CC[C@H](NC(=O)OCc2ccccc2)CCC1=O	.	/	.	.	.	.
